# Data as given in PubChem BioAssay (NCATS).
# A number with no mark means an inactive call. The call rests on the fitted dose curve.
# Target: Glucocorticoid receptor (Homo sapiens) (UniProt P04150)
# Experiment: GR-EFC Redistribution (AID 451)
# Conditions: CHO-K1 GR-EFC translocation, beta-gal luminescence, 2 h
# Source text: NIH Molecular Libraries Screening Centers Network [MLSCN]
# NIH Chemical Genomics Center [NCGC]
# The glucocorticoid receptor (GR) is a cytoplasmic receptor that belongs to the nuclear receptor family of ligand-dependent transcription factors. Upon glucocorticoid binding to its receptor, the glucocorticoid-GR complex translocates into the nucleus, where it binds as a dimer to specific DNA sequences (glucocorticoid response elements), enhancing or suppressing transcription of a wide variety of glucocorticoid-responsive genes. In addition to their important roles in normal physiology and metabolism, glucocorticoids are administered exogenously as treatments for a wide variety of allergic, autoimmune, and neoplastic conditions. Identification of compounds that modulate aspects of GR signalling would be useful in dissecting glucocorticoid response pathways as well as developing GR modulators with more targeted clinical effects.
# Traditionally, GR modulators have been identified using receptor binding or direct transactivation assays. However, assays for glucocorticoid-dependent nuclear translocation can also be used to screen for compounds affecting GR signaling.
# Immunocytochemical staining has been used to assay for GR translocation, but is not suitable for high throughout screening due to the multiple reagent addition and wash steps required. Recently, a novel cell-based GR assay in Enzyme Fragment Complementation (EFC) format was developed by DiscoveRx (Fremont, CA). The assay uses EFC of b-galactosidase (b-gal) as an indicator of GR-translocation in engineered CHO-K1 biosensor cells. The enzyme acceptor (EA) fragment of b-gal resides in the nucleus , as designed through the use of a proprietary set of sequence additions and modifications. The small peptide enzyme donor (ED) fragment of b-gal is fused directly to the C-terminus of GR, and is localized in the cytoplasm is the absence of receptor signaling. Upon binding to a GR ligand, the complex translocates to the nucleus, where intact enzyme activity is restored by complementation and b-gal activity is detected. We optimized this GR-EFC assay in homogenous 1536-well plate assay format for high throughput screening.
# NCGC Assay Protocol Summary:
# CHO-K1 cells stably expressing NLS-enzyme acceptor fragment (EA) of b-gal and GR-enzyme donor (ED) fragment of b-gal were maintained in F12 medium (Invitrogen, Carlsbad, CA) at 37 Celsius degrees under a humidified atmosphere containing 5% CO2 and 95% air. The medium contained 10% FBS, 2 mM L-glutamine, 50 U/ml penicillin 50 ug/ml streptomycin, and 250 ug/ml hygromycin and 500 ug/ml G418 (Invitrogen).
# GR-translocation was measured beta-gal enzyme activity using the PathHunter Detection Kit containing cell membrane permeablizing reagent and beta-gal substrate (DiscoveRx, Fremont, CA). All compounds were screened as titrations from 0.6 nM to 46 uM final concentration. The assay was performed in 1536-well format as follows:
# 5 uL cell suspension (1,000 cells)/well
# Incubation at 37 Celsius degrees for two hours
# 1.25 uL 1X detection buffer from the kit supplied by DiscoveRx
# Incubation at room temperature for one hour
# Read plate in luminescence mode in ViewLux plate reader (PerkinElmer)
# Keywords: NIH Roadmap, MLSCN, MLI, MLSMR, GR-EFC, GREFC, qHTS, NCGC
# Potency means the concentration at half of the fitted maximal effect.
# Chain of Glucocorticoid receptor (Homo sapiens) (P04150 whole entry, looked up): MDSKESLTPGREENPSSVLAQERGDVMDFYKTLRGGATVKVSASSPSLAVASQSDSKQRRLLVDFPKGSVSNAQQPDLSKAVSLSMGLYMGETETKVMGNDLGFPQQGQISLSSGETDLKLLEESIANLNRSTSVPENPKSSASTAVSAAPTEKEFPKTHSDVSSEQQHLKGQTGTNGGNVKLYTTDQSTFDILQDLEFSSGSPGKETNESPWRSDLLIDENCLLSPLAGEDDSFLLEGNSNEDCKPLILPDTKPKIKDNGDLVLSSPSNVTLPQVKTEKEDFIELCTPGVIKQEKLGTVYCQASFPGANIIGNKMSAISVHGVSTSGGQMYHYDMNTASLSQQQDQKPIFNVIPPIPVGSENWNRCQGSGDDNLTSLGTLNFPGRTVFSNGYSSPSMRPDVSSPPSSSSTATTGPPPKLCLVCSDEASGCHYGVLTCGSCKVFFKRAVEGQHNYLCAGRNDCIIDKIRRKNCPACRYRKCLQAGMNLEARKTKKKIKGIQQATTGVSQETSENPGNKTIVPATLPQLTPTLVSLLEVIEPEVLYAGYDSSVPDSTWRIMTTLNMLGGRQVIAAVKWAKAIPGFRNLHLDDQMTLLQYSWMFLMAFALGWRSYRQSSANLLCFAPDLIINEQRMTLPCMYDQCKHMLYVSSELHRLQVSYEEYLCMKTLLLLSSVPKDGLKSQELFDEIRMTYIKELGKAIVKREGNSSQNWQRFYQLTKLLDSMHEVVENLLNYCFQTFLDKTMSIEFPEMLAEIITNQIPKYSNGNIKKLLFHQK
row,Structure (SMILES),Potency [µM]
1,C[Se]C[C@@H](N)C(=O)O,> 46
2,c1ccc(CCN2CCCCCC2)nc1,> 9.22
3,CC(C)[C@@]1(NC(=O)[C@@H]2C=C3c4cccc5[nH]cc(c45)C[C@@H]3N(C)C2)O[C@]2(O)[C@H]3CCCN3C(=O)[C@H](Cc3ccccc3)N2C1=O,> 46
4,COc1ccc(C[C@@H](N)c2ccc(OC)cc2)cc1,> 9.22
5,CCc1ccc(CCN2CCCCC2)nc1,> 9.22
6,Oc1ccc([C@H](O)[C@@H]2CCCCN2)cc1O,> 9.22
7,Cc1c([C@@H](C)[C@H]2NC[C@H](C)C[C@@H]2O)ccc2c1C[C@@H]1[C@H]2CC=C2C[C@@H](O)CC[C@@]21C,> 9.22
8,O=C(O)Cc1ccc([N+](=O)[O-])cc1[N+](=O)[O-],> 9.22
9,CCSCC[C@H](N)C(=O)O,> 9.22
10,Cc1ccc(C2(c3ccc(C)c(O)c3C)CCN(C)CC2)c(C)c1O,> 9.22
11,CC[C@]1(OC(=O)CN)C(=O)OCc2c1cc1n(c2=O)Cc2cc3ccccc3nc2-1,> 9.22
12,O=C(O)/C=C\c1ccc[c]([Sb](=[O])([OH])[OH])c1,> 9.22
13,C[N+]1(C)C2CC(OC(=O)C(CO)c3ccccc3)CC1[C@@H]1O[C@H]21 (stereo not given in full),> 46
14,O=C(O)[C@H]1C2c3ccccc3C(c3ccccc32)[C@@H]1C(=O)NCC1CC1,> 9.22
15,Nc1nc(N)c(N=Nc2ccc([As](=O)(O)O)c(O)c2)c(N)n1,> 9.22
16,CC1(C)N=C(N)N=C(N)N1c1cccc(C(=O)Nc2ccc(S(=O)(=O)F)cc2)c1,> 9.22
17,NNc1c(C(N)=O)c2c(N)ncnc2n1[C@@H]1O[C@H](CO)[C@@H](O)[C@@H]1O,> 9.22
18,C=CCN1CC[C@]23c4c5ccc(O)c4O[C@@H]2/C(=N/NC(=O)c2ccccc2)CC[C@@]3(O)[C@H]1C5,> 46
19,CC(C)=C[C@H]1[C@@H](C(=O)OCc2cc3c(cc2Cl)OCO3)C1(C)C,> 9.22
20,C[C@@H]1[C@H]2C=C[C@@H]1[C@@H](c1c3ccc(=O)c(O)c-3oc3c(O)c(O)ccc13)[C@@H]2C(=O)O,> 9.22

row,Structure (SMILES),Potency [µM]
1,O=C(Nc1ccc([As](=O)(O)O)cc1)Nc1cccc(Cl)c1Cl,> 9.22
2,COc1ccc(C[C@@H]2C(=O)N[C@H](C)C(=O)N(C)[C@@H]3C(=O)N(C)[C@@H](Cc4ccc(O)c(c4)Oc4ccc(cc4)[C@H]3O)C(=O)N[C@@H](C)C(=O)N[C@H](C)C(=O)N2C)cc1,> 9.22
3,C[C@H](CC(C#N)(c1ccccc1)c1ccccc1)N1CCCCC1,> 9.22
4,N#CS.N=C=S.N=C=S.[Cu].[NH2-].[NH2-].[NH2-].[NH2-].c1ccc2ncccc2c1,> 9.22
5,NC(=O)c1ccc(C(=O)Nc2ccc([As](=O)(O)O)cc2)cc1,> 9.22
6,CCNC(=O)[C@@H]1O[C@@H](n2cnc3c(N)ncnc32)[C@@H](O)[C@H]1O,> 46
7,N[C@@H](Cc1cc(Br)c(O)c(Br)c1)C(=O)O,> 9.22
8,COc1ccc(C(=O)O[C@H]2CC[C@@]3(C)[C@H]4CC[C@H]5[C@]3(C[C@]3(O)[C@H]6CN7C[C@H](C)CC[C@H]7[C@](C)(O)[C@]6(O)[C@H](O)C[C@]53O)O[C@]24O)cc1OC,> 9.22
9,C#CCN[C@@H](C)Cc1ccccc1,> 46
10,CC(=O)c1c(O)c(C)c(O)c(Cc2c(O)c3c(c(C(=O)/C=C\c4ccccc4)c2O)OC(C)(C)C=C3)c1O,> 46
11,C[C@@H](O)CN(CCN(C[C@@H](C)O)C[C@@H](C)O)C[C@@H](C)O.O=[N+]([O-])O.[Cu],> 9.22
12,C[N+]1(C)CCc2cc3c(cc2[C@@H]1[C@@H]1OC(=O)c2c1ccc1c2OCO1)OCO3,> 46
13,CN1C[C@H](C(=O)N[C@@]2(C)O[C@@]3(O)[C@H]4CCCN4C(=O)[C@@H](Cc4ccccc4)N3C2=O)C=C2c3cccc4[nH]cc(c34)C[C@@H]21,> 9.22
14,C[C@@]12CC[C@H]3[C@H](CCC4=CC(=O)CC[C@H]43)[C@H]1CC[C@H]2OC1(O)C(=O)c2ccccc2C1=O,> 9.22
15,CC[C@@]1(O)C(=O)OCc2c1cc1n(c2=O)Cc2cc3c(NC(=O)CN)cccc3nc2-1,> 9.22
16,C[N+]1([O-])[C@H]2CC[C@H]1CC(OC(=O)[C@@H](CO)c1ccccc1)C2 (stereo not given in full),> 9.22
17,C[C@H](c1ccccc1)N1CCN([C@@H](C)c2ccccc2)CC1,> 9.22
18,CC(=O)OCC1=C(C(=O)[O-])N2C(=O)[C@@H](NC(=O)CCC[C@@H](N)C(=O)[O-])[C@@H]2SC1.[Zn+2],> 46
19,CN[C@H]1[C@H](C)O[C@@H](O[C@@H]2C/C=C(/C)C/C(C)=C\C=C/CC[C@@H](C)CNC(=O)/C=C\C=C/[C@H]2C)C[C@@H]1O,> 9.22
20,C[C@@]12CC[C@H]3[C@@H](CC=C4C[C@H](OS(=O)(=O)O)CC[C@]43C)[C@H]1CCC2=O,> 46
